In PubChem BioAssay AID1159580 (chemical genetic matrix, 2015):
Out of some 5,500 compounds screened, about 2,000 (36%) were called active. About 18% were inconclusive and are not listed. Cut-off read from the data, not from the text of the source: active = normalized growth mostly below about 0.91 (no sharp cut-off); inconclusive = no clear call, values can overlap the other calls; inactive = mostly above about 0.92. The list shows a part of the results.

Assay: chemical genetic growth profiling, strain panel (AID 1159580);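 note: tested at 20 µM; growth read once vehicle control cultures reached saturation at 30 °C; 1 = growth at the plate median or of vehicle wells; lower values mean less growth of the strain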
Details: growth OD
[1] = S. cerevisiae deletion strains, locus YHR030C, strain SLT2, hits give low values

Measured: normalized growth

Oc1cc(Cl)ccc1Oc1ccc(Cl)cc1Cl
active: S. cerevisiae deletion strains, locus YAL021C, strain ccr4, hits give low values 0.0638 | S. cerevisiae deletion strains, locus YAL026C, strain drs2, hits give low values 0.0609 | S. cerevisiae deletion strains, locus YAL030W, strain snc1, hits give low values 0.0536 | S. cerevisiae deletion strains, locus YBL061C, strain skt5, hits give low values 0.0556 | S. cerevisiae deletion strains, locus YBR009C, strain hhf1, hits give low values 0.061 | S. cerevisiae deletion strains, locus YBR023C, strain chs3, hits give low values 0.0591 | S. cerevisiae deletion strains, locus YBR171W, strain sec66, hits give low values 0.0725 | S. cerevisiae deletion strains, locus YBR231C, strain swc5, hits give low values 0.0579 | S. cerevisiae deletion strains, locus YBR279W, strain paf1, hits give low values 0.0562 | S. cerevisiae deletion strains, locus YCL011C, strain gbp2, hits give low values 0.0544 | S. cerevisiae deletion strains, locus YCL016C, strain dcc1, hits give low values 0.0625 | S. cerevisiae deletion strains, locus YCL069W, strain vba3, hits give low values 0.0589 | S. cerevisiae deletion strains, locus YCR088W, strain abp1, hits give low values 0.0589 | S. cerevisiae deletion strains, locus YDL005C, strain med2, hits give low values 0.0705 | S. cerevisiae deletion strains, locus YDL040C, strain nat1, hits give low values 0.0546 | S. cerevisiae deletion strains, locus YDR001C, strain nth1, hits give low values 0.0558 | S. cerevisiae deletion strains, locus YDR069C, strain doa4, hits give low values 0.0627 | S. cerevisiae deletion strains, locus YDR137W, strain rgp1, hits give low values 0.0997 | S. cerevisiae deletion strains, locus YDR159W, strain sac3, hits give low values 0.0882 | S. cerevisiae deletion strains, locus YDR195W, strain ref2 0.117 | S. cerevisiae deletion strains, locus YDR297W, strain sur2, hits give low values 0.0544 | S. cerevisiae deletion strains, locus YDR334W, strain swr1, hits give low values 0.0588 | S. cerevisiae deletion strains, locus YDR335W, strain msn5, hits give low values 0.0583 | S. cerevisiae deletion strains, locus YDR392W, strain spt3, hits give low values 0.0729 | S. cerevisiae deletion strains, locus YEL003W, strain gim4, hits give low values 0.0524 | S. cerevisiae deletion strains, locus YEL037C, strain rad23, hits give low values 0.0551 | S. cerevisiae deletion strains, locus YEL061C, strain CIN8 (second series), hits give low values 0.0576 | S. cerevisiae deletion strains, locus YER015W, strain faa2, hits give low values 0.0585 | S. cerevisiae deletion strains, locus YER016W, strain bim1, hits give low values 0.0591 | S. cerevisiae deletion strains, locus YER111C, strain swi4, hits give low values 0.0671 | S. cerevisiae deletion strains, locus YER155C, strain BEM2 (second series), hits give low values 0.0885 | S. cerevisiae deletion strains, locus YFR010W, strain ubp6, hits give low values 0.0707 | S. cerevisiae deletion strains, locus YGL167C, strain pmr1, hits give low values 0.0693 | S. cerevisiae deletion strains, locus YGL173C, strain kem1, hits give low values 0.0649 | S. cerevisiae deletion strains, locus YGL227W, strain vid30, hits give low values 0.0625 | S. cerevisiae deletion strains, locus YGL240W, strain doc1, hits give low values 0.0739 | S. cerevisiae deletion strains, locus YGL253W, strain hxk2, hits give low values 0.054 | S. cerevisiae deletion strains, locus YHR013C, strain ard1, hits give low values 0.104 | S. cerevisiae deletion strains, locus YHR027C, strain rpn1, hits give low values 0.059 | [1] 0.104 | S. cerevisiae deletion strains, locus YHR079C, strain IRE1, hits give low values 0.121 | S. cerevisiae deletion strains, locus YHR142W, strain chs7, hits give low values 0.0756 | S. cerevisiae deletion strains, locus YJL092W, strain hpr5, hits give low values 0.0585 | S. cerevisiae deletion strains, locus YJL095W, strain BCK1 (second series), hits give low values 0.0552 | S. cerevisiae deletion strains, locus YJL095W, strain BCK1, hits give low values 0.127 | S. cerevisiae deletion strains, locus YJL115W, strain asf1, hits give low values 0.0692 | S. cerevisiae deletion strains, locus YJL129C, strain trk1, hits give low values 0.084 | S. cerevisiae deletion strains, locus YJL154C, strain vps35, hits give low values 0.0565 | S. cerevisiae deletion strains, locus YJL164C, strain tpk1, hits give low values 0.0601 | S. cerevisiae deletion strains, locus YJL166W, strain qcr8, hits give low values 0.0623 | S. cerevisiae deletion strains, locus YJR066W, strain TOR1, hits give low values -0.00201 | S. cerevisiae deletion strains, locus YKL160W, strain elf1, hits give low values 0.0596 | S. cerevisiae deletion strains, locus YKR026C, strain gcn3, hits give low values 0.0592 | S. cerevisiae deletion strains, locus YKR091W, strain srl3, hits give low values 0.0544 | S. cerevisiae deletion strains, locus YLL001W, strain dnm1, hits give low values 0.0612 | S. cerevisiae deletion strains, locus YLL026W, hits give low values 0.0561 | S. cerevisiae deletion strains, locus YLL041C, strain sdh2, hits give low values 0.0533 | S. cerevisiae deletion strains, locus YLR027C, strain aat2, hits give low values 0.0538 | S. cerevisiae deletion strains, locus YLR113W, strain HOG1, hits give low values 0.158 | S. cerevisiae deletion strains, locus YLR221C, strain rsa3, hits give low values 0.0589 | S. cerevisiae deletion strains, locus YLR258W, strain gsy2, hits give low values 0.0574 | S. cerevisiae deletion strains, locus YLR262C, strain YPT6 (second series), hits give low values 0.0751 | S. cerevisiae deletion strains, locus YLR320W, strain mms22, hits give low values 0.0752 | S. cerevisiae deletion strains, locus YLR342W, strain FKS1, hits give low values 0.0642 | S. cerevisiae deletion strains, locus YLR357W, strain rsc2, hits give low values 0.118 | S. cerevisiae deletion strains, locus YLR370C, strain arc18, hits give low values 0.0628 | S. cerevisiae deletion strains, locus YLR384C, strain iki3, hits give low values 0.057 | S. cerevisiae deletion strains, locus YML120C, strain ndi1, hits give low values 0.0562 | S. cerevisiae deletion strains, locus YMR058W, strain fet3, hits give low values 0.0596 | S. cerevisiae deletion strains, locus YMR125W, strain sto1, hits give low values 0.0732 | S. cerevisiae deletion strains, locus YMR129W, hits give low values 0.0549 | S. cerevisiae deletion strains, locus YMR205C, strain PFK2, hits give low values 0.0834 | S. cerevisiae deletion strains, locus YMR231W, strain pep5, hits give low values 0.0636 | S. cerevisiae deletion strains, locus YNL071W, strain lat1, hits give low values 0.0584 | S. cerevisiae deletion strains, locus YNL183C, strain NPR1, hits give low values 0.00315 | S. cerevisiae deletion strains, locus YNL209W, strain ssb2, hits give low values 0.0563 | S. cerevisiae deletion strains, locus YNL248C, strain rpa49, hits give low values 0.0865 | S. cerevisiae deletion strains, locus YNL322C, strain KRE1 (second series), hits give low values 0.0621 | S. cerevisiae deletion strains, locus YNR049C, strain mso1, hits give low values 0.0553 | S. cerevisiae deletion strains, locus YOR001W, strain rrp6, hits give low values 0.0701 | S. cerevisiae deletion strains, locus YOR070C, strain gyp1, hits give low values 0.0564 | S. cerevisiae deletion strains, locus YOR080W, strain dia2, hits give low values 0.0614 | S. cerevisiae deletion strains, locus YOR083W, strain WHI5, hits give low values 0.0594 | S. cerevisiae deletion strains, locus YOR106W, strain vam3, hits give low values 0.066 | S. cerevisiae deletion strains, locus YOR231W, strain MKK1, hits give low values 0.109 | S. cerevisiae deletion strains, locus YOR265W, strain rbl2, hits give low values 0.0537 | S. cerevisiae deletion strains, locus YOR270C, strain vph1, hits give low values 0.0953 | S. cerevisiae deletion strains, locus YOR290C, strain snf2, hits give low values 0.0603 | S. cerevisiae deletion strains, locus YPL051W, strain arl3, hits give low values 0.0598 | S. cerevisiae deletion strains, locus YPL078C, strain atp4, hits give low values 0.0627 | S. cerevisiae deletion strains, locus YPL106C, strain sse1, hits give low values 0.103 | S. cerevisiae deletion strains, locus YPL240C, strain hsp82, hits give low values 0.0561 | S. cerevisiae deletion strains, locus YPL256C, strain CLN2, hits give low values 0.121

Cc1cccc(C)c1NC(=O)C(C)Oc1ccc(Cl)cc1Cl (configuration not stated)
inactive: S. cerevisiae deletion strains, locus YAL013W, strain DEP1, hits give low values 1.01 | S. cerevisiae deletion strains, locus YBR229C, strain ROT2, hits give low values 1 | S. cerevisiae deletion strains, locus YDL101C, strain DUN1, hits give low values 1.01 | S. cerevisiae deletion strains, locus YDR150W, strain NUM1, hits give low values 1.02 | S. cerevisiae deletion strains, locus YEL061C, strain CIN8, hits give low values 0.996 | S. cerevisiae deletion strains, locus YGR078C, strain PAC10, hits give low values 1 | [1] 0.989 | S. cerevisiae deletion strains, locus YHR087W, strain rtc3, hits give low values 1.01 | S. cerevisiae deletion strains, locus YJL187C, strain SWE1, hits give low values 1.01 | S. cerevisiae deletion strains, locus YJR043C, strain POL32, hits give low values 1 | S. cerevisiae deletion strains, locus YJR075W, strain HOC1, hits give low values 0.998 | S. cerevisiae deletion strains, locus YKL190W, strain CNB1, hits give low values 0.999 | S. cerevisiae deletion strains, locus YLR039C, strain RIC1, hits give low values 0.961 | S. cerevisiae deletion strains, locus YLR058C, strain SHM2 (second series), hits give low values 0.997 | S. cerevisiae deletion strains, locus YLR085C, strain ARP6, hits give low values 1.02 | S. cerevisiae deletion strains, locus YLR262C, strain YPT6, hits give low values 0.963 | S. cerevisiae deletion strains, locus YML094W, strain GIM5, hits give low values 1.09 | S. cerevisiae deletion strains, locus YMR219W, strain ESC1, hits give low values 1.01 | S. cerevisiae deletion strains, locus YMR263W, strain SAP30, hits give low values 1 | S. cerevisiae deletion strains, locus YMR307W, strain GAS1, hits give low values 0.929 | S. cerevisiae deletion strains, locus YNL153C, strain GIM3, hits give low values 1.02 | S. cerevisiae deletion strains, locus YNL298W, strain CLA4 (second series), hits give low values 1.02 | S. cerevisiae deletion strains, locus YNL322C, strain KRE1, hits give low values 1 | S. cerevisiae deletion strains, locus YNR030W, strain Alg12, hits give low values 1.01 | S. cerevisiae deletion strains, locus YOL006C, strain TOP1, hits give low values 1.04 | S. cerevisiae deletion strains, locus YPL055C, strain LGE1, hits give low values 1.04 | S. cerevisiae deletion strains, locus YPL241C, strain CIN2, hits give low values 1.05 | S. cerevisiae deletion strains, locus YPR135W, strain CTF4, hits give low values 1.01 | S. cerevisiae strains, strain wild type, hits give low values 0.995
